# Assay results published in PubChem BioAssay (NCATS).
# Records with an inconclusive call do not appear. A number with no mark means an inactive call. Calls come from the whole dose curve; as a rule, active = well fitted inhibition curve with a large enough effect; inconclusive = small, poorly fitted or top-dose-only effect; inactive = no such curve, though single readings can be large or run the other way.
# Target: Papain (Carica papaya) (UniProt P00784)
# Assay: Primary qHTS assay for inhibitors of the protease papain (AID 1645873);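 note: papain turnover of Z-FR-AMC read as the AMC fluorescence gain over 10 min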
# Conditions: papain Z-FR-AMC cleavage, AMC fluorescence; series mostly up to 49.8 µM; activity change, negative = inhibition: at the top concentration
# % is set by controls: 0 for no effect and ±100 for the full control effect.
# Chain of Papain (Carica papaya) (P00784 whole entry, looked up): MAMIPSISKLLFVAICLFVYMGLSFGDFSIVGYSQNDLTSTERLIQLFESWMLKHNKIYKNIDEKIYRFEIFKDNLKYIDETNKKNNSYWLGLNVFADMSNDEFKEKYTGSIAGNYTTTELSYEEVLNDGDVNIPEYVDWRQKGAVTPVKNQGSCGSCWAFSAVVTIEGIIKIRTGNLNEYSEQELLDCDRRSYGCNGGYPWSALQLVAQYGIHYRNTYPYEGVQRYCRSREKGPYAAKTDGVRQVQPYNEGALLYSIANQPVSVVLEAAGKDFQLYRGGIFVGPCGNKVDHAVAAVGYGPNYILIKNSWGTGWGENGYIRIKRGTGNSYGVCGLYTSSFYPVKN
row,SMILES,"activity change, negative = inhibition [%]"
1,CN(C)c1cc2c(Nc3ccc4c(cnn4Cc4ccccc4)c3)ncnc2cn1,-3.69
2,COC(=O)C1=CO[C@@H](O)[C@@H]2C(CO)=CC[C@H]12,-2.25
3,O=[N+]([O-])c1ccc(-c2nc(-c3ccc(F)cc3)c(-c3ccncc3)[nH]2)cc1,8.91
4,Cc1nn(-c2ccccc2)c(C)c1/C=N/N1CCN(Cc2ccccc2)CC1,13.4
